Source: PubChem BioAssay (NCATS)
Inconclusive results are not listed. Activity calls are given as the source filed them. Calls come from the whole dose curve; as a rule, active = well fitted curve in the direction sought with a large enough effect; inconclusive = small, poorly fitted or top-dose-only effect, or another doubt; inactive = no such curve, though single readings can be large; an effect the other way counts as inactive or inconclusive.

Experiments:
[1] = qHTS of pediatric cancer cell lines to identify multiple opportunities for drug repurposing: Primary screen for NB1643 cells (AID 1347099); note: nearly all actives have a fitted effect of over 50% in size; note: potency is the fitted concentration of half-maximal effect
How it was run: (§1)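 Plated cells (500-1,000 per well, growth media) were allowed to settle for 5 hours, treated with compound dilutions for 48 hours, then lysed with CellTiter-Glo for 15 min at room temperature before luminescence reading.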

[2] = qHTS of pediatric cancer cell lines to identify multiple opportunities for drug repurposing: Primary screen for BT-12 cells (AID 1347101); note: nearly all actives have a fitted effect of over 25% in size; note: potency is the fitted concentration of half-maximal effect
How it was run: (§2)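 Cells (500-1,000/well) rested 5 h, then received compounds for 48 h; metabolically active cells were measured by CellTiter-Glo luminescence. Final concentrations spanned up to 46 µM (MIPE, 11-point) or 0.59 nM-46 µM (NPC, 8-point) in primary screens, 11-point in follow-ups.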

[3] = qHTS of pediatric cancer cell lines to identify multiple opportunities for drug repurposing: Primary screen for Rh18 cells (AID 1347102); note: nearly all actives have a fitted effect of over 65% in size; note: potency is the fitted concentration of half-maximal effect
How it was run: (§3)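 Cells (500-1,000/well) in growth media were settled 5 h at 37 degrees C, then given compounds for 48 h. Viability was read as CellTiter-Glo luminescence. Primary runs used MIPE at 11 points (0.78 nM-46 µM) and NPC at 8 points (0.59 nM-46 µM); follow-ups used 11 points.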

[4] = qHTS of pediatric cancer cell lines to identify multiple opportunities for drug repurposing: Primary screen for control Hh wild type fibroblast cells (AID 1347106);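 note: series mostly up to about 46 µM; a drop in luminescence marks cytotoxicity and a rise apparent proliferation; nearly all actives have a fitted effect of over 55% in size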
How it was run: as §3

[5] = qHTS of pediatric cancer cell lines to identify multiple opportunities for drug repurposing: Primary screen for Rh30 cells (AID 1347107); note: nearly all actives have a fitted effect of over 75% in size; note: potency is the fitted concentration of half-maximal effect
How it was run: as §3

[6] = qHTS of pediatric cancer cell lines to identify multiple opportunities for drug repurposing: Confirmatory screen for A673 cells (AID 1347110);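 note: cells exposed to compound for 48 h before the viability read; nearly all actives have a fitted effect of over 65% in size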; note: potency is the fitted concentration of half-maximal effect
How it was run: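 qHTS titration format: primary MIPE 0.78 nM-46 µM (11 pts), NPC 0.59 nM-46 µM; confirmation 11 pts. 48 h, CTG luminescence.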

[7] = qHTS of pediatric cancer cell lines to identify multiple opportunities for drug repurposing: Confirmatory screen for BT-12 cells (AID 1347112); note: nearly all actives have a fitted effect of over 55% in size; note: potency is the fitted concentration of half-maximal effect
How it was run: as §3

[8] = qHTS of pediatric cancer cell lines to identify multiple opportunities for drug repurposing: Confirmatory screen for LAN-5 cells (AID 1347113); note: nearly all actives have a fitted effect of over 65% in size; note: potency is the fitted concentration of half-maximal effect
How it was run: as §3

[9] = qHTS of pediatric cancer cell lines to identify multiple opportunities for drug repurposing: Confirmatory screen for NB-EBc1 cells (AID 1347115);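 note: cells exposed to compound for 48 h before the viability read; nearly all actives have a fitted effect of over 45% in size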
How it was run: as §3

[10] = qHTS of pediatric cancer cell lines to identify multiple opportunities for drug repurposing: Confirmatory screen for BT-37 cells (AID 1347117); note: nearly all actives have a fitted effect of over 55% in size; note: potency is the fitted concentration of half-maximal effect
How it was run: as §3

[11] = qHTS of pediatric cancer cell lines to identify multiple opportunities for drug repurposing: Primary screen for OHS-50 cells (AID 1347103); note: nearly all actives have a fitted effect of over 40% in size; note: potency is the fitted concentration of half-maximal effect
How it was run: as §2

[12] = qHTS of pediatric cancer cell lines to identify multiple opportunities for drug repurposing: Primary screen for RD cells (AID 1347104); note: nearly all actives have a fitted effect of over 55% in size; note: potency is the fitted concentration of half-maximal effect
How it was run: as §1

[13] = qHTS of pediatric cancer cell lines to identify multiple opportunities for drug repurposing: Primary screen for MG 63 (6-TG R) cells (AID 1347105); note: nearly all actives have a fitted effect of over 50% in size; note: potency is the fitted concentration of half-maximal effect
How it was run: as §1

[14] = qHTS of pediatric cancer cell lines to identify multiple opportunities for drug repurposing: Primary screen for Rh41 cells (AID 1347108); note: nearly all actives have a fitted effect of over 70% in size; note: potency is the fitted concentration of half-maximal effect
How it was run: as §1

[15] = qHTS of pediatric cancer cell lines to identify multiple opportunities for drug repurposing: Primary screen for LAN-5 cells (AID 1347100); note: potency is the fitted concentration of half-maximal effect
How it was run: as §3

[16] = qHTS of pediatric cancer cell lines to identify multiple opportunities for drug repurposing: Confirmatory screen for NB1643 cells (AID 1347109); note: nearly all actives have a fitted effect of over 45% in size
How it was run: as §3

[17] = qHTS of pediatric cancer cell lines to identify multiple opportunities for drug repurposing: Confirmatory screen for DAOY cells (AID 1347114); note: nearly all actives have a fitted effect of over 65% in size
How it was run: (§4)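 Viability measured as metabolically active cells via CellTiter-Glo luminescence following 48 hours of compound exposure, 11-point dilutions in confirmatory testing. 500-1,000 cells/well plated 5 hours before dosing; controls were DMSO and 2.3 µM bortezomib.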

[18] = qHTS of pediatric cancer cell lines to identify multiple opportunities for drug repurposing: Confirmatory screen for SK-N-MC cells (AID 1347111);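 note: cells exposed to compound for 48 h before the readout; nearly all actives have a fitted effect of over 70% in size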; note: potency is the fitted concentration of half-maximal effect
How it was run: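 Metabolically active cells were quantified by ATP-dependent luminescence (CellTiter-Glo, 15 min at room temperature) following 48 h treatment. Cells had been plated at 500-1,000 per well and settled for 5 h beforehand.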

[19] = qHTS of pediatric cancer cell lines to identify multiple opportunities for drug repurposing: Confirmatory screen for TC32 cells (AID 1347118); note: potency is the fitted concentration of half-maximal effect
How it was run: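 qHTS, TC32, 48 h drug treatment, CellTiter-Glo luminescence as a proxy for metabolically active cells; primary top concentration 46 µM (MIPE 11-pt, NPC 8-pt); confirmatory 11-pt.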

[20] = qHTS of pediatric cancer cell lines to identify multiple opportunities for drug repurposing: Confirmatory screen for SJ-GBM2 cells (AID 1347116); note: nearly all actives have a fitted effect of over 60% in size
How it was run: as §4

Measured: Potency

C[C@H](c1ccc(F)cc1CCCC(=O)O)N(c1cc(F)ccc1F)S(=O)(=O)c1ccc(Cl)cc1
active: [1] 14.8 µM | [5] 14.8 µM
inactive: [2] | [3] | [4] | [6] | [7] | [8] | [9] | [10]

Cc1nc(NC(=O)N2CCC[C@@H]2C(N)=O)sc1-c1csc(C(C)(C)C)n1
active: [1] 5.9 µM | [3] 7.43 µM | [11] 1.72 µM | [12] 1.66 µM | [13] 5.9 µM | [5] 14.8 µM | [14] 11.8 µM

CNC(=O)c1ccc2c(C(=Nc3cccc(CN(C)C)c3)c3ccccc3)c(O)[nH]c2c1
inactive: [2] | [3] | [13] | [4] | [5]
active: [1] 16.6 µM | [11] 13.7 µM

CC(=O)N1CCN(c2ccc(OCc3nn(C)c(C)c3-c3cccc4c(CCCOc5cc(C)c(Cl)c(C)c5)c(C(=O)O)n(Cc5cccnc5)c34)cc2)CC1
active: [1] 18.7 µM | [15] 20.9 µM | [12] 18.7 µM | [13] 29.6 µM | [14] 18.7 µM | [6] 18.5 µM
inactive: [4] | [16] | [7] | [8] | [17]

NC(N)=Nc1nc(CSCCC(N)=NS(N)(=O)=O)cs1
inactive: [2] | [3] | [13] | [4] | [16] | [6] | [18] | [7] | [8] | [17] | [9] | [10] | [19]
active: [1] 8.33 µM

Cc1ccc2c(=O)c3cccc(CC(=O)O)c3oc2c1C
active: [1] 14.8 µM | [12] 29.6 µM | [13] 23.5 µM | [14] 23.5 µM
inactive: [2] | [3] | [11] | [4] | [5]

CC(C)C[C@H](NC(=O)c1cc2ccccc2s1)C(=O)N1CCN(C(=O)[C@H](CO)NS(=O)(=O)c2ccc(Cl)cc2Cl)CC1
active: [1] 23.5 µM | [2] 0.001 µM | [11] 21.7 µM | [12] 29.6 µM | [7] 0.0037 µM | [8] 23.3 µM | [10] 13.1 µM
inactive: [20]

Cc1cccc(Nc2nc(N[C@@H]3CCCC[C@H]3N)ncc2C(N)=O)c1
active: [15] 18.7 µM | [2] 30.6 µM | [3] 20.9 µM | [11] 7.69 µM | [12] 16.6 µM | [13] 14.8 µM | [14] 11.8 µM

CN(CC=CC#CC(C)(C)C)Cc1cccc2ccccc12
inactive: [15] | [2] | [3] | [11] | [12] | [13] | [5] | [14]

CC(C)c1onc(-c2c(Cl)cccc2Cl)c1COc1ccc(C=Cc2cccc(C(=O)O)c2)c(Cl)c1
inactive: [1]
active: [11] 30.6 µM

c1ccc(CNc2nc(N3CCOc4ccccc43)nc3c2CCCC3)cc1
inactive: [3] | [12] | [13] | [4] | [5]
active: [1] 23.5 µM

CC(C)C[C@@H](N)[C@H](O)C(=O)N[C@H](C(=O)N[C@H](C(=O)N[C@@H](CC(=O)O)C(=O)O)C(C)C)C(C)C
inactive: [15] | [2] | [3] | [11] | [12] | [13] | [4]

O=C(NC[C@H](O)CO)c1ccncc1Nc1ccc(I)cc1F
inactive: [1] | [11] | [13] | [4] | [5]
active: [3] 10.5 µM

CCCCc1ccc(NS(=O)(=O)c2ccc(C)c(C(=O)N3CCN(c4cccc(C)c4C)CC3)c2)cc1
inactive: [4]
active: [1] 23.5 µM | [12] 33.2 µM

Cc1ccc(NC(=O)Nc2cc(C(F)(F)F)ccc2F)cc1Nc1ccc2c(c1)NC(=O)C2=Cc1ccc[nH]1
active: [1] 11.8 µM | [11] 27.3 µM | [12] 18.7 µM | [13] 18.7 µM

C[C@@H](NC(=O)c1ncnc(N)c1Cl)c1ncc(C(=O)Nc2cc(C(F)(F)F)c(Cl)cn2)s1
inactive: [3] | [13]
active: [1] 14.8 µM

O=[N+]([O-])c1ccc(Nc2ccccc2-c2ccccc2)c2nonc12
active: [1] 23.5 µM
inactive: [3] | [4]

CC1(C)C(N(O)C(=O)Nc2ccc(Cl)cc2)N(c2ccc(Cl)cc2)C(=O)N1CC(=O)NN=CC=Cc1ccc([N+](=O)[O-])o1 (stereo not given)
active: [1] 20.9 µM | [3] 20.9 µM | [12] 29.6 µM | [14] 14.8 µM

CC[C@H](C)C(=O)O[C@H]1C[C@H](O)C=C2C=C[C@H](C)[C@H](CC[C@@H](O)C[C@@H](O)CC(=O)O)[C@H]21
inactive: [15] | [2] | [3] | [11] | [12] | [13] | [4] | [5] | [14]

N#CC1(c2cccc(C(=O)Nc3cc(Oc4ccc5nc(NC(=O)C6CC6)sc5n4)ccc3F)c2Cl)CC1
inactive: [1]
active: [11] 19.3 µM

COc1cc([C@H]2Oc3cc([C@H]4Oc5cc(O)cc(O)c5C(=O)[C@H]4O)ccc3O[C@H]2CO)ccc1O
inactive: [3] | [11] | [4]
active: [1] 23.5 µM

COc1cc2c(cc1Cc1cccc(Cl)c1F)c(=O)c(C(=O)O)cn2[C@H](CO)C(C)C
active: [1] 23.5 µM | [11] 27.3 µM | [18] 14.7 µM | [19] 13.1 µM
inactive: [4] | [20]
